Reference: the supplement of paper PMC4466140

B1: unnamed (peptide)
chain: RRARRQMGIPTISQV
B2: unnamed (peptide)
chain: SSTPTTPERPKRKSG
B3: unnamed (peptide)
chain: RSVKRPRRAPRPVVS
B4: unnamed (peptide)
chain: NPNRRAPRRPLSTQH

target: AgAbp1; assay: SPOT peptide array binding signal intensity (averaged, normalized) (arbitrary units (background-subtracted, floor 0; scale differs between SH3 domains)); higher = stronger binding of the SH3 domain to the peptide
Summary of the method: (§1)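 GST-fused SH3 domains from four yeast species were expressed in E. coli BL21(DE3), purified on glutathione Sepharose and incubated at 10 μg/ml overnight at 4°C in TBS-based blocking buffer on cellulose membranes carrying synthetic 15-mer peptides, with cysteines replaced by serines. Bound protein was detected with anti-GST antibody, an HRP anti-mouse secondary and luminol, then imaged and quantified with Genespotter. Binding signal is the normalized, background-subtracted spot intensity averaged over replicates, in arbitrary units that differ between domains.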

Binder | SPOT peptide array binding signal intensity
B1 | 125
B2 | 128
B3 | 124

target: AgBbc1; assay: as above
Summary of the method: as §1

Binder | SPOT peptide array binding signal intensity
B1 | 71.8
B2 | 2110
B3 | 434

target: AgBem1-D1; assay: as above
Summary of the method: as §1

Binder | SPOT peptide array binding signal intensity
B1 | 252
B2 | ≤ 0
B3 | 116

target: AgBzz1-D1; assay: as above
Summary of the method: as §1

Binder | SPOT peptide array binding signal intensity
B1 | 41
B2 | 36.5
B3 | 54.5

target: AgBzz1-D2; assay: as above
Summary of the method: as §1

Binder | SPOT peptide array binding signal intensity
B1 | 35
B2 | 21
B3 | 19

target: AgCyk3; assay: as above
Summary of the method: as §1

Binder | SPOT peptide array binding signal intensity
B1 | 5
B2 | 2
B3 | 2

target: AgFus1; assay: as above
Summary of the method: as §1

Binder | SPOT peptide array binding signal intensity
B1 | 716
B2 | ≤ 0
B3 | 372

target: AgHof1; assay: as above
Summary of the method: as §1

Binder | SPOT peptide array binding signal intensity
B1 | 83.8
B2 | ≤ 0
B3 | 49

target: AgHse1; assay: as above
Summary of the method: as §1

Binder | SPOT peptide array binding signal intensity
B1 | 854
B2 | ≤ 0
B3 | 592

target: AgLsb1; assay: as above
Summary of the method: as §1

Binder | SPOT peptide array binding signal intensity
B1 | 9.75
B2 | 1
B3 | 4.5

target: AgLsb4; assay: as above
Summary of the method: as §1

Binder | SPOT peptide array binding signal intensity
B1 | 138
B2 | 602
B3 | 150

target: AgMyo5; assay: as above
Summary of the method: as §1

Binder | SPOT peptide array binding signal intensity
B1 | 5
B2 | ≤ 0
B3 | 1.25

target: AgNbp2; assay: as above
Summary of the method: as §1

Binder | SPOT peptide array binding signal intensity
B1 | 724
B2 | ≤ 0
B3 | 908

target: AgRvs167; assay: as above
Summary of the method: as §1

Binder | SPOT peptide array binding signal intensity
B1 | 10.7
B2 | 18.3
B3 | 2.17

target: AgSho1; assay: as above
Summary of the method: as §1

Binder | SPOT peptide array binding signal intensity
B1 | 287
B2 | ≤ 0
B3 | 5

target: AgSla1-D1-D2; assay: as above
Summary of the method: as §1

Binder | SPOT peptide array binding signal intensity
B1 | 99.5
B2 | ≤ 0
B3 | 15

target: AgSla1-D3; assay: as above
Summary of the method: as §1

Binder | SPOT peptide array binding signal intensity
B1 | 14.5
B2 | 1.25
B3 | 6.25

target: CaAbp1-D1; assay: as above
Summary of the method: as §1

Binder | SPOT peptide array binding signal intensity
B1 | 514
B2 | 514
B3 | 586

target: CaAbp1-D2; assay: as above
Summary of the method: as §1

Binder | SPOT peptide array binding signal intensity
B1 | 941
B2 | 1000
B3 | 430

target: CaBbc1; assay: as above
Summary of the method: as §1

Binder | SPOT peptide array binding signal intensity
B1 | 197
B2 | 2820
B3 | 663

target: CaBem1-D1; assay: as above
Summary of the method: as §1

Binder | SPOT peptide array binding signal intensity
B1 | 299
B2 | 8
B3 | 140

target: CaBzz1-D1; assay: as above
Summary of the method: as §1

Binder | SPOT peptide array binding signal intensity
B1 | 98.5
B2 | 63.5
B3 | 108

target: CaBzz1-D2; assay: as above
Summary of the method: as §1

Binder | SPOT peptide array binding signal intensity
B1 | 115
B2 | 36.2
B3 | 165

target: CaCyk3; assay: as above
Summary of the method: as §1

Binder | SPOT peptide array binding signal intensity
B1 | 25.5
B2 | 166
B3 | 106

target: CaFus1; assay: as above
Summary of the method: as §1

Binder | SPOT peptide array binding signal intensity
B1 | 657
B2 | 48.5
B3 | 208

target: CaHof1; assay: as above
Summary of the method: as §1

Binder | SPOT peptide array binding signal intensity
B1 | ≤ 0
B2 | 0.5
B3 | 2

target: CaHse1; assay: as above
Summary of the method: as §1

Binder | SPOT peptide array binding signal intensity
B1 | 278
B2 | ≤ 0
B3 | 47.5

target: CaLsb1; assay: as above
Summary of the method: as §1

Binder | SPOT peptide array binding signal intensity
B1 | 2.25
B2 | ≤ 0
B3 | 0.75

target: CaLsb4; assay: as above
Summary of the method: as §1

Binder | SPOT peptide array binding signal intensity
B1 | 806
B2 | 7900
B3 | 1720

target: CaMyo5; assay: as above
Summary of the method: as §1

Binder | SPOT peptide array binding signal intensity
B1 | 12.5
B2 | 0.25
B3 | 2

target: CaNbp2; assay: as above
Summary of the method: as §1

Binder | SPOT peptide array binding signal intensity
B1 | 1560
B2 | 28.5

target: CaRvs167; assay: as above
Summary of the method: as §1

Binder | SPOT peptide array binding signal intensity
B1 | 58
B2 | 110

target: CaRvs167-3; assay: as above
Summary of the method: as §1

Binder | SPOT peptide array binding signal intensity
B1 | 89.8
B2 | ≤ 0

target: CaSho1; assay: as above
Summary of the method: as §1

Binder | SPOT peptide array binding signal intensity
B1 | 758
B2 | 9.5

target: CaSla1-D1-D2; assay: as above
Summary of the method: as §1

Binder | SPOT peptide array binding signal intensity
B1 | 385
B2 | 480

target: CaSla1-D3; assay: as above
Summary of the method: as §1

Binder | SPOT peptide array binding signal intensity
B1 | 104
B2 | ≤ 0

target: ScAbp1; assay: as above
Summary of the method: as §1

Binder | SPOT peptide array binding signal intensity
B1 | 152
B2 | 66

target: ScBbc1; assay: as above
Summary of the method: as §1

Binder | SPOT peptide array binding signal intensity
B1 | 35.5
B2 | 2030

target: ScBem1-D1; assay: as above
Summary of the method: as §1

Binder | SPOT peptide array binding signal intensity
B1 | 100
B2 | 3

target: ScBzz1-D1; assay: as above
Summary of the method: as §1

Binder | SPOT peptide array binding signal intensity
B1 | 11.5
B2 | 15

target: ScBzz1-D2; assay: as above
Summary of the method: as §1

Binder | SPOT peptide array binding signal intensity
B1 | 54.5
B2 | 7.5

target: ScCyk3; assay: as above
Summary of the method: as §1

Binder | SPOT peptide array binding signal intensity
B1 | 53.5
B2 | ≤ 0

target: ScFus1; assay: as above
Summary of the method: as §1

Binder | SPOT peptide array binding signal intensity
B1 | 671
B2 | ≤ 0

target: ScHof1; assay: as above
Summary of the method: as §1

Binder | SPOT peptide array binding signal intensity
B1 | 0.5
B2 | ≤ 0

target: ScHse1; assay: as above
Summary of the method: as §1

Binder | SPOT peptide array binding signal intensity
B1 | 2110
B2 | 33.5

target: ScLsb1; assay: as above
Summary of the method: as §1

Binder | SPOT peptide array binding signal intensity
B1 | 72.5
B2 | 260

target: ScLsb2; assay: as above
Summary of the method: as §1

Binder | SPOT peptide array binding signal intensity
B1 | 2
B2 | 1

target: ScLsb3; assay: as above
Summary of the method: as §1

Binder | SPOT peptide array binding signal intensity
B1 | 639
B2 | 5780

target: ScLsb4; assay: as above
Summary of the method: as §1

Binder | SPOT peptide array binding signal intensity
B1 | 121
B2 | 836

target: ScMyo3; assay: as above
Summary of the method: as §1

Binder | SPOT peptide array binding signal intensity
B1 | 2.25
B2 | ≤ 0

target: ScMyo5; assay: as above
Summary of the method: as §1

Binder | SPOT peptide array binding signal intensity
B1 | 1.5
B2 | ≤ 0

target: ScNbp2; assay: as above
Summary of the method: as §1

Binder | SPOT peptide array binding signal intensity
B1 | 1060
B2 | ≤ 0

target: ScPex13; assay: as above
Summary of the method: as §1

Binder | SPOT peptide array binding signal intensity
B1 | 96.9
B2 | 78.2

target: ScRvs167; assay: as above
Summary of the method: as §1

Binder | SPOT peptide array binding signal intensity
B1 | 95
B2 | 902

target: ScSho1; assay: as above
Summary of the method: as §1

Binder | SPOT peptide array binding signal intensity
B1 | 978
B2 | ≤ 0

target: ScSla1-D1-D2; assay: as above
Summary of the method: as §1

Binder | SPOT peptide array binding signal intensity
B1 | 484
B2 | 290

target: ScSla1-D3; assay: as above
Summary of the method: as §1

Binder | SPOT peptide array binding signal intensity
B1 | 308
B2 | 15

target: SpAbp1-D1; assay: as above
Summary of the method: as §1

Binder | SPOT peptide array binding signal intensity
B1 | 416
B2 | 85

target: SpBbc1; assay: as above
Summary of the method: as §1

Binder | SPOT peptide array binding signal intensity
B1 | 12.2
B2 | 22.2

target: SpBzz1-D1; assay: as above
Summary of the method: as §1

Binder | SPOT peptide array binding signal intensity
B1 | 143
B2 | 64

target: SpBzz1-D2; assay: as above
Summary of the method: as §1

Binder | SPOT peptide array binding signal intensity
B1 | 4.25
B2 | ≤ 0
B4 | 32.2

target: SpCyk3; assay: as above
Summary of the method: as §1

Binder | SPOT peptide array binding signal intensity
B1 | 3.5
B2 | ≤ 0
B4 | 1

target: SpHof1; assay: as above
Summary of the method: as §1

Binder | SPOT peptide array binding signal intensity
B1 | 188
B2 | 2.5
B4 | 342

target: SpHof1-2; assay: as above
Summary of the method: as §1

Binder | SPOT peptide array binding signal intensity
B1 | 71
B2 | 2
B4 | 8.5

target: SpHof1-3; assay: as above
Summary of the method: as §1

Binder | SPOT peptide array binding signal intensity
B1 | 435
B2 | 177
B4 | 166

target: SpHse1; assay: as above
Summary of the method: as §1

Binder | SPOT peptide array binding signal intensity
B1 | 1100
B2 | 11
B4 | 1390

target: SpLsb1; assay: as above
Summary of the method: as §1

Binder | SPOT peptide array binding signal intensity
B1 | 7.5
B2 | 1030
B4 | 11

target: SpLsb4; assay: as above
Summary of the method: as §1

Binder | SPOT peptide array binding signal intensity
B1 | 642
B2 | 8450
B4 | 906

target: SpMyo1; assay: as above
Summary of the method: as §1

Binder | SPOT peptide array binding signal intensity
B1 | 13.5
B2 | ≤ 0
B4 | 84.5

target: SpNbp2; assay: as above
Summary of the method: as §1

Binder | SPOT peptide array binding signal intensity
B1 | 1480
B2 | ≤ 0
B4 | 498

target: SpPex13; assay: as above
Summary of the method: as §1

Binder | SPOT peptide array binding signal intensity
B1 | 86
B2 | ≤ 0
B4 | 48.5

target: SpRvs167; assay: as above
Summary of the method: as §1

Binder | SPOT peptide array binding signal intensity
B1 | 50.2
B2 | 450
B4 | 17

target: SpSla1-D1-D2; assay: as above
Summary of the method: as §1

Binder | SPOT peptide array binding signal intensity
B1 | 24.2
B2 | 8
B4 | 1

target: SpSla1-D3; assay: as above
Summary of the method: as §1

Binder | SPOT peptide array binding signal intensity
B1 | 131
B2 | ≤ 0
B4 | 32
